Reference: the supplement of paper PMC12282887
± gives the standard deviation of the averaged measurements.

Tests used:
Test in all cases: promoter activity interaction Z-score (Lux/OD deviation from empty-vector control); higher = stronger promoter induction by the compound
[1] = system: E. coli BW25113 acrABp lux reporter
Procedure, shortened: (§1)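 Four 1:2 dilutions of each compound were tested in biological duplicates on E. coli BW25113 carrying low-copy luxCDABE promoter reporters, either wild type or deleted for one of three genes. Cultures of 40 µl LB Lennox in 384-well plates were kept at 37°C and read for OD600 and luminescence every 30 min for 12 h. Integration windows were 0–8 h for wild type and 1–9 h for deletion strains, and wells under 10% of the median growth value were discarded. The score is a Z-transformed residual of growth-normalised luminescence relative to a control fit.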

[2] = system: E. coli BW25113 micFp lux reporter
Procedure, shortened: as §1

[3] = system: E. coli BW25113 ompFp lux reporter
Procedure, shortened: as §1

[4] = 22.5 µg/ml, genetic background: wild type
[5] = 22.5 µg/ml, genetic background: ΔmarA
[6] = 22.5 µg/ml, genetic background: Δrob
[7] = 22.5 µg/ml, genetic background: ΔsoxS
[8] = 45 µg/ml, genetic background: wild type
[9] = 45 µg/ml, genetic background: ΔmarA
[10] = 45 µg/ml, genetic background: Δrob
[11] = 45 µg/ml, genetic background: ΔsoxS
[12] = 90.1 µg/ml, genetic background: wild type
[13] = 90.1 µg/ml, genetic background: ΔmarA
[14] = 90.1 µg/ml, genetic background: Δrob
[15] = 90.1 µg/ml, genetic background: ΔsoxS
[16] = 180.2 µg/ml, genetic background: wild type
[17] = 180.2 µg/ml, genetic background: ΔmarA
[18] = 180.2 µg/ml, genetic background: Δrob
[19] = 180.2 µg/ml, genetic background: ΔsoxS

CC(=O)Oc1ccccc1C(=O)O [Acetylsalicylic acid] was tested, and the “promoter activity interaction Z-score” value [1, 4] was -0.0985 ± 0.4, the “promoter activity interaction Z-score” value [1, 5] was -0.517 ± 0.098 and the “promoter activity interaction Z-score” value [1, 6] was -0.0077 ± 0.088. For the same compound, the “promoter activity interaction Z-score” value [1, 7] was -0.0154 ± 0.64, the “promoter activity interaction Z-score” value [1, 8] was -0.074 ± 0.32 and the “promoter activity interaction Z-score” value [1, 9] was 0.0467 ± 0.55. For the same compound, the “promoter activity interaction Z-score” value [1, 10] was 0.166 ± 0.1, the “promoter activity interaction Z-score” value [1, 11] was 0.231 ± 0.27 and the “promoter activity interaction Z-score” value [1, 12] was -0.285 ± 0.52. The “promoter activity interaction Z-score” value [1, 13] was -0.333 ± 1.1, the “promoter activity interaction Z-score” value [1, 14] was -0.137 ± 0.07 and the “promoter activity interaction Z-score” value [1, 15] was 0.467 ± 0.76. The “promoter activity interaction Z-score” value [1, 16] was 0.092 ± 0.075, the “promoter activity interaction Z-score” value [1, 17] was -0.505 ± 0.22 and the “promoter activity interaction Z-score” value [1, 18] was 0.377 ± 0.044. For the same compound, the “promoter activity interaction Z-score” value [1, 19] was 1.71 ± 1.2, the “promoter activity interaction Z-score” value [2, 4] was 0.2 ± 0.11 and the “promoter activity interaction Z-score” value [2, 5] was 0.0379 ± 0.26. For the same compound, the “promoter activity interaction Z-score” value [2, 6] was 0.404 ± 0.28, the “promoter activity interaction Z-score” value [2, 7] was 0.0828 ± 0.038 and the “promoter activity interaction Z-score” value [2, 8] was 0.294 ± 0.19. The “promoter activity interaction Z-score” value [2, 9] was 0.0785 ± 0.071, the “promoter activity interaction Z-score” value [2, 10] was 0.518 ± 0.31 and the “promoter activity interaction Z-score” value [2, 11] was 0.285 ± 0.12. The “promoter activity interaction Z-score” value [2, 12] was 0.237 ± 0.08, the “promoter activity interaction Z-score” value [2, 13] was 0.0592 ± 0.067 and the “promoter activity interaction Z-score” value [2, 14] was 1.19 ± 0.68. The “promoter activity interaction Z-score” value [2, 15] was 0.855 ± 0.27, the “promoter activity interaction Z-score” value [2, 16] was 1.38 ± 0.096 and the “promoter activity interaction Z-score” value [2, 17] was 0.189 ± 0.12. For the same compound, the “promoter activity interaction Z-score” value [2, 18] was 2.72 ± 0.048, the “promoter activity interaction Z-score” value [2, 19] was 2.65 ± 0.019 and the “promoter activity interaction Z-score” value [3, 4] was 0.15 ± 0.52. For the same compound, the “promoter activity interaction Z-score” value [3, 5] was -0.0334 ± 0.0097, the “promoter activity interaction Z-score” value [3, 6] was -0.332 ± 0.11 and the “promoter activity interaction Z-score” value [3, 7] was -0.533 ± 0.19. For the same compound, the “promoter activity interaction Z-score” value [3, 8] was 0.0711 ± 0.62, the “promoter activity interaction Z-score” value [3, 9] was -0.0561 ± 0.37 and the “promoter activity interaction Z-score” value [3, 10] was -0.229 ± 0.49. For the same compound, the “promoter activity interaction Z-score” value [3, 11] was -0.162 ± 0.16, the “promoter activity interaction Z-score” value [3, 12] was -0.597 ± 0.69 and the “promoter activity interaction Z-score” value [3, 13] was -0.411 ± 0.14. The “promoter activity interaction Z-score” value [3, 14] was -0.956 ± 0.38, the “promoter activity interaction Z-score” value [3, 15] was 0.0662 ± 0.72 and the “promoter activity interaction Z-score” value [3, 16] was -0.594 ± 0.36. The “promoter activity interaction Z-score” value [3, 17] was -0.771 ± 0.14, the “promoter activity interaction Z-score” value [3, 18] was -0.628 ± 0.52 and the “promoter activity interaction Z-score” value [3, 19] was -0.165 ± 0.36.
